Our source for the Euclidean distance values is the supplement of paper PMC10127200.

Experiment in all cases: Euclidean distance of Cell Painting phenotypic profile (signed KS, 77 features) to DMSO centroid (dimensionless distance); 5 or 10 uM (library dependent); higher = stronger phenotypic change vs DMSO (phenoactivity)
Holding throughout (conditions): 48 h

The test system of one test is 786-O. In outline:
(§1)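 Stained cells were imaged confocally at 20X with 9 fields per well, after 48 h of exposure to library compounds at 10 or 5 uM (set by library; 0.1% DMSO final). The cells were five cancer lines and a healthy fibroblast line. From the images, Harmony extracted 77 features, each expressed as a signed Kolmogorov-Smirnov statistic relative to same-plate vehicle wells. Phenoactivity is measured as Euclidean distance to the median vehicle profile, using plate-position-corrected, correlation-weighted profiles averaged across replicates at the top dose.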

The next test relates to A549. In outline:
as §1

Another test concerns DU145. Summed up:
as §1

In the next test the test system is FB. In outline:
as §1

A further test has as its system HEPG2. Summed up: as §1
The next test deals with OVCAR4. In outline: as §1

Counter-ions that a name gives are not always drawn.

Turning to `COc1ccc(-c2cc(=O)c3c(O)c(OC)c(O)cc3o2)cc1OC` [Eupatilin], the Euclidean distance in the test with 786-O is 1.61; in the test with A549, 1.04; with DU145 it was 1.76; with FB it was 1.51; with HEPG2, 1.35; in the test with OVCAR4, 0.872.

Turning to `Cc1cn([C@H]2C=C[C@@H](CO)O2)c(=O)[nH]c1=O` [Stavudine (d4T)], the Euclidean distance in the test on 786-O was determined as 1.64; with A549, 1.46; in the test on DU145, 0.564; with FB, 0.969; in the test on HEPG2, 0.716; in the test with OVCAR4, 1.06.

As for `NC1(Cc2ccc(Cl)cc2)CCN(c2ncnc3[nH]ccc23)CC1`, the Euclidean distance with 786-O worked out at 1.5; in the test with A549, 1.13; with DU145, 1.5; with FB it was 1.39; in the test on HEPG2 it was 1.17; in the test on OVCAR4, 1.39.

`O=c1c(O)c(-c2ccc(O)cc2)oc2cc(O)cc(O)c12` [Kaempferol]: the Euclidean distance with 786-O is 1.49; with A549, 0.589; in the test on DU145, 0.883; in the test with FB, 1.36; in the test with HEPG2 it was 0.783; in the test with OVCAR4, 1.45.

In the case of `O=C(CCCCCCNC(=O)c1cnc(N(c2ccccc2)c2ccccc2Cl)nc1)NO` [Citarinostat (ACY-241)], the Euclidean distance in the test with 786-O stood at 1.92; with A549 it was 2.05; with DU145 it was 2.16; with FB, 3.07; with HEPG2, 2.52; in the test on OVCAR4, 1.75.

Turning to `CCN(CC)CCCC(C)Nc1ccnc2cc(Cl)ccc12` (centres undefined) [Chloroquine Phosphate], the Euclidean distance in the test on 786-O was 3.74; in the test with A549, 3.04; with DU145, 2.7; in the test with FB it was 4.77; with HEPG2 it was 3.32; in the test on OVCAR4 it was 3.09.

For the compound `O=C(/C=C/c1ccc(O)c(O)c1)O[C@H](Cc1ccc(O)c(O)c1)C(=O)O` [Rosmarinic acid], the Euclidean distance in the test on 786-O amounted to 0.778; with A549 it was 0.874; in the test with DU145, 0.818; in the test on FB, 0.847; in the test with HEPG2 it was 0.532; in the test with OVCAR4, 0.722.

For the compound `CCCCC(=O)O[C@]1(C(=O)CO)[C@@H](C)C[C@H]2[C@@H]3CCC4=CC(=O)C=C[C@]4(C)[C@@]3(F)[C@@H](O)C[C@@]21C` [Betamethasone Valerate], the Euclidean distance came out at 1.33 in the test with 786-O; 1.98 in the test with A549; 2.2 in the test on DU145; 1.71 with FB; 0.591 in the test with HEPG2; 2.13 in the test on OVCAR4.

`COc1ccc(C(Cl)=C(c2ccc(OC)cc2)c2ccc(OC)cc2)cc1` [Chlorotrianisene]: the Euclidean distance in the test on 786-O turned out to be 1.13; with A549, 1.23; in the test on DU145, 0.763; in the test with FB, 1.08; in the test on HEPG2 it was 1.11; in the test with OVCAR4, 1.04.

As to `Cn1c([N+](=O)[O-])cnc1COC(N)=O` [Ronidazole], the Euclidean distance is 1.13 in the test on 786-O; 0.834 in the test with A549; 0.687 in the test with DU145; 1.01 in the test on FB; 0.646 in the test with HEPG2; 1.59 in the test with OVCAR4.

As for `COc1ccc(-c2ccc3c(N4CCOC[C@@H]4C)nc(N4CCOC[C@@H]4C)nc3n2)cc1CO`, the Euclidean distance was 4 in the test with 786-O; 3.49 in the test with A549; 2.25 in the test on DU145; 5.02 in the test on FB; 2.55 with HEPG2; 3.73 in the test on OVCAR4.

For the compound `COc1cc(NS(=O)(=O)c2ccc(N)cc2)nc(OC)n1` [SulfadiMethoxine sodium], the Euclidean distance in the test on 786-O was 1.05; in the test on A549 it was 0.781; with DU145 it was 0.776; with FB it was 1.03; with HEPG2 it was 0.428; with OVCAR4, 0.631.

`C=CC(=O)Nc1cccc(Nc2nc(Nc3ccc(N4CCN(C(C)=O)CC4)cc3OC)ncc2C(F)(F)F)c1`: the Euclidean distance in the test with 786-O came out at 1.04; in the test on A549, 0.866; in the test with DU145, 0.799; in the test on FB, 1.01; in the test on HEPG2, 0.62; with OVCAR4, 0.883.

`Cc1c(O)cccc1C(=O)N[C@@H](CSc1ccccc1)[C@H](O)CN1C[C@H]2CCCC[C@H]2C[C@H]1C(=O)NC(C)(C)C` [Nelfinavir Mesylate]: the Euclidean distance was determined as 1.88 with 786-O; 2.45 in the test on A549; 1.22 with DU145; 1.59 in the test with FB; 1.01 in the test on HEPG2; 1.16 with OVCAR4.

As to `N[C@@H](CSCCCO)C(=O)O` [Fudosteine], the Euclidean distance stood at 1.5 in the test on 786-O; 1.77 in the test with A549; 0.71 with DU145; 1.34 in the test on FB; 0.516 with HEPG2; 1.3 with OVCAR4.

`CCCOc1ccc2c(c1)CC[C@@H]1[C@@H]2CC[C@]2(C)[C@@H](OC)CC[C@@H]12` [Promestriene]: the Euclidean distance in the test on 786-O is 1.13; in the test with A549, 0.797; with DU145, 0.94; with FB, 1.24; in the test with HEPG2, 0.764; with OVCAR4 it was 1.01.

As for `CO[C@H]1/C=C/O[C@@]2(C)Oc3c(C)c(O)c4c(O)c(c5c(nc6cc(C)ccn65)c4c3C2=O)NC(=O)/C(C)=C\C=C\[C@H](C)[C@H](O)[C@@H](C)[C@@H](O)[C@@H](C)[C@H](OC(C)=O)[C@@H]1C` [Rifaximin], the Euclidean distance in the test on 786-O was 1.35; in the test on A549, 0.671; with DU145, 0.886; with FB, 1; in the test on HEPG2 it was 1.9; with OVCAR4 it was 1.06.

Take `Nc1nc2c(ncn2COCCO)c(=O)[nH]1` [Aciclovir]: the Euclidean distance is 1.1 in the test on 786-O; 1.17 in the test with A549; 1.08 in the test with DU145; 1.32 in the test with FB; 1.25 in the test on HEPG2; 1.37 in the test on OVCAR4.

As for `C[C@H](Nc1ncnc2nc[nH]c12)c1cc2cccc(Cl)c2c(=O)n1-c1ccccc1` [Duvelisib (IPI-145. INK1197)], the Euclidean distance stood at 2.36 in the test on 786-O; 1.56 with A549; 2.77 in the test on DU145; 2.98 in the test on FB; 1.32 with HEPG2; 1.91 in the test on OVCAR4.

`O=C(NC[C@H]1CN(c2ccc(N3CCOCC3=O)cc2)C(=O)O1)c1ccc(Cl)s1` [Rivaroxaban]: the Euclidean distance in the test with 786-O was found to be 1.33; in the test on A549, 1.15; in the test with DU145 it was 0.946; with FB, 0.949; in the test on HEPG2, 0.52; in the test on OVCAR4 it was 1.51.

Regarding `O=NN(CCCl)C(=O)NCCCl` [Carmustine], the Euclidean distance with 786-O was 1.97; in the test on A549, 0.741; with DU145, 1.29; with FB, 0.896; in the test on HEPG2, 0.515; in the test with OVCAR4 it was 0.875.

In the case of `O=C(O)c1ccc(C=C2SC(=S)N(c3cccc(C(F)(F)F)c3)C2=O)cc1`, the Euclidean distance stood at 0.542 with 786-O; 0.983 in the test on A549; 0.711 with DU145; 0.939 in the test with FB; 0.977 with HEPG2; 1.56 in the test with OVCAR4.

In the case of `NC(CO)C(=O)NNCc1ccc(O)c(O)c1O` (centres undefined) [Benserazide HCl], the Euclidean distance with 786-O came to 1.18; in the test on A549, 0.748; in the test with DU145 it was 0.938; with FB, 0.967; in the test with HEPG2 it was 0.666; in the test on OVCAR4, 1.39.

`COc1nc(C)nc(Cl)c1NC1=NCCN1` [Moxonidine]: the Euclidean distance with 786-O came out at 1.15; in the test on A549, 0.652; in the test with DU145, 1.39; in the test on FB, 0.879; in the test on HEPG2, 2.14; in the test with OVCAR4, 1.43.
